HT1080NT lethal – kills 2HG-producing HT-1080-NT fibrosarcoma cells; Potency, µM (titrated, usually from 46.1 µM), without a hit: at the top dose activity, negative = less viability, most hits filed as cytotoxic; HT-1080-NT fibrosarcoma viability, CellTiter-Glo ATP luminescence, 48 h; actives 1.6% (n = 360,000);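 also: NT is the 2HG producing partner of a matched IDH1 knockdown line; potency is read from the fitted curve at half-maximal effect; 0% = DMSO-treated cells and -100% = media-only wells without cells; nearly all actives have a fitted effect of over 55% in size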
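Compounds were tested in concentration-response format on HT-1080-NT cells for 48 hours at 37 degrees C. Cell viability came from CellTiter-Glo luminescence; curves were classified by r2, response magnitude and activity.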
12-LOX inh – blocks human arachidonate 12S-lipoxygenase. Potency, µM (titrated, usually from 108 µM), for inactives: at the highest dose activity change, negative = inhibition, hits mostly inhibitors. actives 1.1% (n = 580,000). AID 1671190. P18054. purified 12hLO, xylenol orange hydroperoxide absorbance; also: potency is read from the fitted curve at half-maximal effect
Target sequence (P18054 whole entry, looked up): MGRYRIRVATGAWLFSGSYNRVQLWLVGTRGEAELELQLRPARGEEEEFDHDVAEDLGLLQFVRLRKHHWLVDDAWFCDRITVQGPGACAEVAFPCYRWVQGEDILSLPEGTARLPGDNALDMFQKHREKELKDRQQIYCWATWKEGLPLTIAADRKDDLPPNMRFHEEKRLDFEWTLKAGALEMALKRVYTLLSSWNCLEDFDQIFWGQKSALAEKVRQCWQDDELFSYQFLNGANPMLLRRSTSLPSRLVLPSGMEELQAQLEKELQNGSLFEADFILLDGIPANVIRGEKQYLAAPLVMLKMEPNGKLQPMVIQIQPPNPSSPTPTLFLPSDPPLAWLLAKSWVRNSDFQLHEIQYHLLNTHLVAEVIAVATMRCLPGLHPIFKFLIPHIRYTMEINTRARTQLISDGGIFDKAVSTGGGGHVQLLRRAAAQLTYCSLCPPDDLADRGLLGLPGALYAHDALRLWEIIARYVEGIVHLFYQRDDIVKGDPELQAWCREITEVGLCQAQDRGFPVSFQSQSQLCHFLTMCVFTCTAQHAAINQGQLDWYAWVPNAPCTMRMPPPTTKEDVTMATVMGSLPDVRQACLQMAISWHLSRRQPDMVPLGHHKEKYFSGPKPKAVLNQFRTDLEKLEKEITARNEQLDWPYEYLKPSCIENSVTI
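Hydroperoxide product was detected by ferrous iron/xylenol orange as the 573 to 405 nm absorbance ratio. Arachidonic acid at 40 uM (final) was turned over for 30 min at room temperature by 150 nM human 12hLO, pH 7.0 Hepes buffer, after 15 min compound preincubation.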
DT40 TDP1 no CPT – qHTS for Inhibitors of human tyrosyl-DNA phosphodiesterase 1 (TDP1): qHTS in cells in absence of CPT; DT40 Tdp1-/- hTDP1 cells, no CPT, ATP luminescence, 48 h; Potency, µM (top dose mostly 46.2 µM), for the others: at the highest dose activity change, negative = growth inhibition, usual class: inhibitors; actives 15% (n = 420,000); AID 686978, 2013; also: potency is read from the fitted curve at half-maximal effect; nearly all actives have a fitted effect of over 55% in size
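DT40 Tdp1-/-;hTDP1 cells, no CPT (DMSO vehicle only), 400 cells/well; compounds pin-transferred; ≥48 hr, 37 °C; CellTiter-Glo 30 min RT dark, luminescence read.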
TDP1 cell CPT – growth inhibition of DT40 Tdp1-/-;hTDP1 cells with camptothecin (screen for TDP1 inhibitors); Potency, µM (highest dose often 46.2 µM), for the others: top-dose activity change, negative = growth inhibition, hits mostly inhibitors; chicken DT40 Tdp1-/-;hTDP1 cells + 20 nM CPT, ATP luminescence, 48 h; actives 12% (n = 420,000); also: potency is read from the fitted curve at half-maximal effect; nearly all actives have a fitted effect of over 55% in size
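Chicken DT40 Tdp1-/- cells stably complemented with human TDP1 were seeded at 400 cells/well in medium containing 20 nM camptothecin, exposed to pin-transferred compounds, and grown at 37 °C for at least 48 hr. Viability was read as ATP luminescence.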
IL-1B inflam inh – blocks inflammasome-driven IL-1 beta release; THP-1 LPS/ATP IL-1B secretion, AlphaLISA, 16 h; active compounds read low; activity change, % at 57.5 µM; actives 4.7% (n = 360,000); AID 743279; in the data active = activity change below about -50%; inconclusive = mostly about -30% to -49%
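THP-1 cells pretreated 1 hr with compounds (up to 57.5 uM final), then stimulated with LPS (250 ng/mL final) plus ATP (1.25 mM final); secreted IL-1B measured by AlphaLISA after 16 hr, decreased signal indicating inhibition.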
HT1080 IDH1KD tx – kills HT-1080 cells with IDH1 knockdown | HT-1080 IDH1 knockdown viability, ATP luminescence, 48 h | Potency, µM (series often up to 46.1 µM), without a hit: at the top dose activity, negative = toxicity, hits mostly cytotoxic | actives 2% (n = 360,000) | AID 686971;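 also: potency is read from the fitted curve at half-maximal effect; 0% = DMSO wells and -100% = cell-free medium wells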
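Assay cells: HT-1080 with IDH1 knockdown, 750 per well, RPMI/5% FBS. Exposure: 48 h at 37 °C following 2 h pre-incubation. Read: CellTiter-Glo luminescence; fitted concentration-response, curve class assigned.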
Starred values were filed as active, the others as inactive; i = inactive; ? = inconclusive; . = not tested or not shown; ! = a repeat was not active; [ ] = another dose, or the depositor's remark. The entries come from a sample that favours hits as a whole. Unless noted, calls follow the shape of the dose curve; as a rule, active = well fitted curve in the direction sought with a large enough effect; inconclusive = small, poorly fitted or top-dose-only effect, or another doubt; inactive = no such curve, though single readings can be large; an effect the other way counts as inactive or inconclusive. Unless noted, % is scaled to controls: 0 for no effect and ±100 for the full control effect.

SMILES	HT1080NT lethal	12-LOX inh	DT40 TDP1 no CPT	TDP1 cell CPT	IL-1B inflam inh	HT1080 IDH1KD tx
Cc1ccc(N(CC(O)Cn2nc(C)cc2C)S(=O)(=O)c2ccc3ccccc3c2)cc1 (stereo not drawn)	-9%	?	18µM*	?	?	-2%
C=C(C)C1CC=C(C)/C(=N/NC(=S)Nc2ccccc2)C1 (stereo not drawn)	13%	?	6.5µM*	12µM*	13	9%
Cc1nc2c(OCc3cc(Cl)cc(Cl)c3)cccn2c1N(C)C(=O)CCC1CCCC1	?	?	?	?	-67*	?
CCN(CC)CCCN(C(=O)c1ccccc1F)c1nc(-c2ccc(OC)cc2)cs1	18µM*	-1%	?	?	-65*	?
O=C(NCC(c1cccnc1)N1CCc2ccccc21)c1cccc(Br)c1 (stereo not drawn)	.	-16%	13µM*	?	.	.
CCOc1ccc(CNC(=O)c2ccc(NC(=O)c3nsc4ccccc34)cc2)cc1	.	-15%	-16%	?	.	.
O=C(CSc1nnc2ccccn12)N1CCN(C(c2ccccc2)c2ccccc2)CC1	.	10%	.	.	.	.
COc1ccccc1NC(=O)c1ccc(-c2nn(C)c(=O)c3ccccc23)cc1	-3%	0%	21µM*	?	-56*	1%
COc1ccccc1Cc1c(-c2ccc(F)cc2)nc2c(C)cc(Br)cn12	?	?	?	?	1	?
COc1ccc(NC(=O)COc2cccc3c2OC(C)(C)C3)c(OC)c1	-5%	-17%	16µM*	?	8	-27%
Nc1ncn(C(=S)Nc2ccccc2)n1	6%	?	1.3µM*	1.2µM*	?	9%
CCn1c(N2CCN(S(=O)(=O)c3ccc(OC)cc3)CC2)nc2ccccc21	-29%	0%	?	?	-66*	?
CCOC(=O)c1ccc(Nc2nc(-c3ccccc3)no2)cc1	.	2%	.	.	.	.
CC(C)C(=N)N	.	27%	.	.	.	.
O=C(COc1ccc(-c2ccccc2)cc1)N/N=C/c1cc(O)ccc1Br	-9%	0%	16µM*	?	-95*	?
CCOCCCNC(=O)/C(C#N)=C/c1cc(OC)c(O)c([N+](=O)[O-])c1	6.5µM*	-15%	2.9µM*	3.7µM*	0	4.6µM*
O=C(NCCc1ccccn1)c1cc(-c2ccc(Cl)c(Cl)c2Cl)nc2ccccc12	-3%	-18%	18µM*	?	0	?
O=C(c1ccc(N2CCN(C(=O)c3ccccc3)CC2)cc1)c1cccc(F)c1	-27%	-6%	16µM*	?	-77*	-5%
CC1Cc2cc(S(=O)(=O)NCc3ccccc3)ccc2N1C(=O)C1CCC1 (stereo not drawn)	-4%	1%	7.3µM*	21µM*	1	0%
c1ccc2cc(OCc3nc4ccccc4[nH]3)ccc2c1	?	5%	?	?	?	1%[9.24 µM]
CCOC(=O)[C@]12CCC=C1N(Cc1ccco1)C(=O)[C@H](CC(=O)NCC13CC4CC(CC(C4)C1)C3)C2	?	0%	?	?	-12	?
N#Cc1ccccc1COC(=O)C1(c2ccccc2)CC1	.	1%	.	.	.	.
O=C(COc1ccc(-c2ccccc2)cc1)N/N=C/c1ccccc1Br	-1%	-2%	?	-4%	-9	1%
COCC(=O)NCC(C)(C)c1ccccc1	.	21%	.	.	.	.
Cc1ccc(-c2nc3ccccn3c2Nc2ccccc2C)s1	.	-13%	21µM*	?	.	.
SMILES	HT1080NT lethal	12-LOX inh	DT40 TDP1 no CPT	TDP1 cell CPT	IL-1B inflam inh	HT1080 IDH1KD tx
O=C(NCCC(F)(F)F)C1Cc2c(-c3ccccc3Oc3ccccc3)ccnc2O1 (stereo not drawn)	-10%	13%	?	-55%	?	-10%
COc1cc(C(=O)N(Cc2ccccc2)c2cccc(C)c2)ccc1OCC(=O)N1CCOCC1	0%	1%	16µM*	?	-17	-3%
COc1ccc(NS(=O)(=O)c2ccc(I)cc2)cc1N1CCN(C)CC1	.	161%	30µM*	27µM*	.	.
O=C(NNC(=O)OCc1ccccc1)OCc1ccccc1	5%	23%	-9%	-2%	-7	-11%
CC1CC(C)(C)NC(=S)N1CCCC(=O)Nc1ccc(Br)cc1 (stereo not drawn)	-5%	?	?	?	-78*	?
Cn1c(Sc2ccc(Br)cc2)c(C=O)c2ccccc21	?	1%	13µM*	?	-81*	26µM*
COc1ccc(CCc2ccc3cc(OC)ccc3n2)cc1	-29%	-3%	?	?	-55*	-25%
CCC(C)NC(=O)c1cc(Sc2cccc(Cl)c2)nc2ccccc12 (stereo not drawn)	.	-16%	15µM*	16µM*	.	.
S=C(NCc1ccccc1)N1CCN(c2cccc(Cl)c2)CC1	-15%	?	?	-12%	-72*	-4%
CCCn1cc(S(=O)(=O)c2ccc(CC)cc2)c(=O)c2cc(F)c(N(CC)CC)cc21	.	-9%	9.2µM*	8.2µM*	.	.
COc1ccc(C(=O)NC(=S)Nc2cccc3cc(O)ccc23)cc1OC	0%	10µM*	-3%	-23%	i	3%
COc1ccc(N2CSC3=C(C#N)C(c4ccc(OC)c(OC)c4)CC(=O)N3C2)c(OC)c1 (stereo not drawn)	-19%	?	?	?	26	4%
CCOC(=O)c1c(C)[nH]c(C(=O)OC(C)C(=O)Nc2ccccc2OC)c1C (stereo not drawn)	-29%	14%	?	16µM*	-2	?
COc1ccc(Cc2c(-c3ccc(C#N)cc3)nc3c(Cl)cc(C(F)(F)F)cn23)c(C)c1	0%	?	18µM*	?	0	-14%
O=c1cc2oc3cc(O)c(O)cc3c(-c3ccccc3[N+](=O)[O-])c-2cc1O	15µM*	?	23µM*	21µM*	-7	21µM*
O=C(Cn1ncc2c3ccccc3n(Cc3cccc(Cl)c3)c2c1=O)NC1CCCCCC1	.	?	6.5µM*	8.2µM*	.	.
CC(=O)N1C2=CCCC3CCCCC23c2ccccc21 (stereo not drawn)	16%	?	26µM*	21µM*	-10	12%
O=C(COc1ccccc1[N+](=O)[O-])Nc1cccc(-c2nc3ccccc3s2)c1	.	-9%	?	?	.	.

Screening data as filed in PubChem BioAssay.
